Compound activity deposited in PubChem BioAssay by National Center for Advancing Translational Sciences (NCATS).
D3 ag – agonists of human D3 dopamine receptor | D3R DiscoveRx beta-arrestin cells, luminescence, 90 min | max activation, % | actives 0.58% (n = 410,000) | AID 652048 | P35462; in the data active = max activation above about 30%; note: 0% is about no effect
Target sequence (P35462 whole entry, looked up): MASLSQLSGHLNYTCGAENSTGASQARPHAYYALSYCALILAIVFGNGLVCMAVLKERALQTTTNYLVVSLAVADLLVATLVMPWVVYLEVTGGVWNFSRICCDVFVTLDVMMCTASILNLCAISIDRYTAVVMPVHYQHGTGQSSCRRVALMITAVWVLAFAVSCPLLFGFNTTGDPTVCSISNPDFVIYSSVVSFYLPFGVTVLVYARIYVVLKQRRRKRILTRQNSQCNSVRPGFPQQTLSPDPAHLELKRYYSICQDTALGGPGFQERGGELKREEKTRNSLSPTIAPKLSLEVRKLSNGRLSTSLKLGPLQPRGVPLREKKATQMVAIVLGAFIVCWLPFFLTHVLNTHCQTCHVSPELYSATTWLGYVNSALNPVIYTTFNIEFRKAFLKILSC
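Agonist-mode cell screen: cells plated at 1500/well and incubated overnight at 37 °C, then exposed to library compounds for 90 min at 37 °C. Detection reagent was added for 30–60 min at room temperature, and luminescence was read.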
DRD3 antagonist – blocks the human D3 dopamine receptor. max response, negative = inhibition, %. AID 652054. D3R cells, DiscoveRx beta-arrestin luminescence, antagonist mode; active compounds read low. P35462. actives 2.5% (n = 360,000); in the data active = max response below about -50%; inconclusive = no clear call, values can overlap the other calls; note: % is set by controls: 0 for no effect and ±100 for the full control effect
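Cells expressing the human receptor were seeded at 1500 cells/well, incubated overnight at 37 degrees C in 5% CO2, then exposed to library compounds with dopamine controls for 90 minutes at 37 degrees C before luminescent detection.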
Integrin act MD – activators of alpha7 integrin expression for muscular dystrophy; alpha7betagal myoblasts, beta-gal FDG fluorescence, 48 h; Potency, µM (doses to about 38.3 µM), inactives show at the top dose activation, usual class: activators; actives 0.064% (n = 350,000); AID 624291; active = well fitted activation curve with a large enough effect; inconclusive = small, poorly fitted or top-dose-only effect; inactive = no such curve, though single readings can be large or run the other way;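 note: potency is the fitted concentration of half-maximal effect; 100% = response of the positive control SU9516; nearly all actives have a fitted effect of over 60% in size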
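alpha7betagal+/- myoblasts (passage 13, 250/well) treated 48 h at 37C with compounds at 1:260 dilution of DMSO stock. Lysed, then beta-galactosidase activity read as FDG fluorescence (ex 480/em 540) after 30 min, with pre-read for autofluorescence.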
* = called active by the depositor; ? = inconclusive; . = no result shown; [ ] = dose if it differs, or a comment. The list is not random: actives were taken first. Their share in the collection is about 2.9%.

SMILES	D3 ag	DRD3 antagonist	Integrin act MD
O=c1[nH]c(CS(=O)(=O)c2ccccc2)nc2ccccc12	-3.6	?	1.4%
CCc1cccc(C)c1NC(=O)c1cc(S(=O)(=O)N2CCOCC2)cn1C	1.1	.	.
Cn1cc(CN2CCC(n3nccc3NC(=O)Cc3ccccc3)CC2)cn1	2.4	?	-1.3%
CCC(C)Nc1nc(Cl)nc(N(C#N)CN2C(=O)c3ccccc3S2(=O)=O)n1 (stereo unspecified)	-2.5	-70.9*	-11.5%
COc1ccc(OC)c(C2NC(=S)NC3=C2N2CCC3CC2)c1 (stereo unspecified)	-1.7	-26.0	-15.4%
CN(C)CC/C=C1\c2ccc(F)cc2Sc2cc(F)c(Cl)cc21	-18.2	-100.6*	-64.6%
CCOc1ccc(S(=O)(=O)N(CC(=O)NCCSCc2ccccc2)c2ccccc2)cc1	-11.7	.	.
Cn1c(=O)c2c(-c3ccccc3)n(-c3cc(Cl)c([N+](=O)[O-])cc3O)cc2n(C)c1=O	-10.6	-9.3	.
Oc1ccc(Cl)cc1/C=C/c1ccc2cccc(O)c2n1	1.4	?	-66.1%
O=C1NCCN(Cc2ccc(F)cc2)C1=O	8.1	.	.
O=C(CCN1C(=O)c2ccccc2S1(=O)=O)N1CCN(c2ccc(F)cc2)CC1	0.4	0.5	-5.5%
Cc1ccc(/C(=N/Nc2ncnc3ccccc23)C(=O)O)cc1	-7.3	?	-13.4%
O=C(CCN1C(=O)COc2ccccc21)NCCN1CCc2ccccc2C1	-33.1	-61.8*	-25.6%
COC(=O)C(C)Sc1ccc2nnc(-c3ccc(F)cc3)n2n1 (stereo unspecified)	-20.0	-21.1	3.7%
O=C(c1cccs1)N1CCc2c([nH]c3ccccc23)C1c1ccc(Cl)cc1 (stereo unspecified)	-5.7	-53.4*	2.2%
Cc1ccc(C(=O)c2sc(Nc3ccc(F)cc3)c(C#N)c2N)cc1	-11.4	.	.
Cc1noc(C)c1CSCc1ccc(Cl)cc1	-2.0	-12.7	0.0%
CCOC(=O)N1CCC(NC(=O)c2cc(S(=O)(=O)N(CC)CC)ccc2F)CC1	2.3	12.4	4.3%
FC(F)(F)c1cccc(N2CCN(Cc3nnc(-c4ccccc4)o3)CC2)c1	-6.8	.	.
CCN(C(=O)CSc1nc2ccccc2c(=O)n1C(C)COC)C1CCS(=O)(=O)C1 (stereo unspecified)	4.7	12.4	12.9%
Cc1ccc(CNc2nc(N)c([N+](=O)[O-])c(NCc3ccccc3)n2)cc1	-6.2	11.8	-11.8%
O=C(c1ccc(F)cc1)N1CCOC(c2nc(-c3ccc(F)cc3)no2)C1 (stereo unspecified)	14.2	35.3	-4.7%
COc1ccc(OCCCN2CCCCCC2)cc1	-3.5	-64.4*	-20.4%
COc1ccc(-c2sc3cc4c(cc3c2C#Cc2cncn2C)OCO4)cc1	-4.5	-1.1	?
CCNC(=O)C1(C)CCN(C(=O)c2ccc3c(c2)CCO3)C1 (stereo unspecified)	0.7	-50.8*	.
SMILES	D3 ag	DRD3 antagonist	Integrin act MD
O=C(NCC12CC3CC(CC(C3)C1)C2)c1cc2n(n1)C(C(F)(F)F)CC(c1ccco1)N2 (stereo unspecified)	9.3	17.9	-1.1%
COc1cc(C(=O)OCCc2cc3ccccc3c(=O)o2)cc(OC)c1OC	34.2*	62.9	-28.2%
COc1ccc(C(CNC(=O)c2cc3ccccc3cc2OC)N2CCCC2)cc1 (stereo unspecified)	-9.6	-56.2*	-19.3%
O=Cc1c(Cl)nc2ccccn2c1=O	-4.6	-66.7*	-59.1%
COc1cc(OC)cc(-c2sc3ccc(OC)cc3c2C#CC(C)(C)O)c1	35.8*	28.6	12.5%
O=C(c1noc2c1CCCCC2)N1CCN(c2cccc(Cl)c2)CC1	-6.8	.	.
Oc1c(Br)cc(Br)cc1C=Nc1ccc2c(c1)OCO2	2.1	-127.8*	-23.6%
COc1ccc(/C=N/NC(=O)c2cccc(OC(F)(F)C(F)F)c2)cc1O	-14.7	-76.1*	-7.4%
O=C(N/C(=C/c1ccc(Br)cc1)C(=O)N1CCCCC1)c1ccccc1F	-20.4	-57.1*	1.2%
O=C1c2ccccc2C(=O)N1CCc1c(-c2[nH]c3ccccc3c2CCN2C(=O)c3ccccc3C2=O)[nH]c2ccccc12	9.1	15.4	-12.9%
Cc1ccc2nc(Nc3ccc4[nH]c(=O)[nH]c4c3)c(-n3nc(C)cc3C)nc2c1	69.0*	30.3	-58.3%
O=C(NC1CCN(Cc2ccccc2)CC1)C12CC3CC(CC(C3)C1)C2	-9.3	-87.6*	-11.2%
CCCNC(=O)C1(C)CCCN(C(=O)c2ccc3c(c2)CCO3)C1 (stereo unspecified)	3.5	40.7	.
CC(=O)c1ccc(NC(=O)COCc2cc(-c3ccco3)on2)cc1	-15.6	.	.
N#Cc1cc2ccccc2nc1SCc1cccnc1	13.8	-83.0*	8.4%
CC(C)Nc1ncnc2c1ncn2[C@H]1CN(Cc2ccc(-c3ccccc3)cc2)C[C@@H](CO)O1	0.9	38.2	.
COc1ccc(/C=C/C2=NN(C)C(=O)CC2)cc1	-6.4	-16.5	6.8%
CCOC(=O)N1CCc2c(sc3c2c(=O)n(-c2ccc(CC)cc2)c(=O)n3CC(=O)Nc2ccc(C)cc2)C1	1.2	.	.
O=C(/C=C/c1ccccc1[N+](=O)[O-])NCc1cccnc1	-3.6	0.0	14.9%
O=C(NCCCN1CCCC1)c1ccc2c(c1)N(Cc1ccc(F)cc1)C(=O)c1ccccc1S2=O (stereo unspecified)	-15.3	?	-46.8%
O=C(Nc1ccc(N2CCN(C(=O)c3ccc(Cl)cc3)CC2)cc1)c1ccc2c(c1)OCCO2	43.1*	23.3	-23.6%
COc1cccc2cc(C(=O)N(Cc3cccs3)CC3CCCO3)c(=O)oc12 (stereo unspecified)	7.3	-2.3	-33.5%
COc1ccc(NC(=O)c2cc3c(=O)n(Cc4cccs4)ccc3nc2C)c(OC)c1	-13.6	.	.
COc1ccc(C(=O)[C@H]2[C@H]3C(=O)N(c4ccccc4)C(=O)[C@H]3C3C=CC=NN32)cc1 (stereo partly specified)	67.6*	-10.9	12.9%
S=C(c1ccc(Cl)cc1)N1CCN(Cc2ccccc2)CC1	-23.7	-68.9*	-20.5%
SMILES	D3 ag	DRD3 antagonist	Integrin act MD
COc1cc(OC)c2c(c1C(CCN1CCOCC1)c1ccc(N(C)C)cc1)OC(=O)CC2c1ccc(N(C)C)cc1 (stereo unspecified)	-33.5	-21.2	-0.8%
COc1ccccc1N1CCN(Cc2cc(Br)c(O)c3ncccc23)CC1	-18.3	-83.8*	-34.0%
O=C(c1ccncc1)N1CCN(C(=O)c2cccs2)CC1	11.8	22.0	18.9%
CCN(c1ccccc1)S(=O)(=O)c1ccc(Cl)c(NC(=O)CNCc2ccccc2OC)c1	-34.0	-65.7*	-40.1%
Cn1cccc1/C=N\NC(=O)C1COc2ccc(C(C)(C)C)cc2O1 (stereo unspecified)	11.7	13.0	?
O=C(O)/C=C\C(=O)Nc1ccccc1C#Cc1ccc(Br)cc1	-5.2	2.9	36.2%[7.66 µM]
CCOC(=O)N1CCN(Cc2ccc3c(c2)OCO3)CC1	10.1	-28.2	-35.9%
Cc1ccc(N2CC(C(=O)OCC(=O)Nc3cc(C)on3)CC2=O)c(C)c1 (stereo unspecified)	4.6	-4.1	-9.6%
c1ccc(CCCN2CCN(c3ccccc3)CC2)cc1	1.4	-64.4*	-18.8%
CC(Oc1ccc(F)cc1)c1nnc(SCC(=O)N(c2ccccc2)C2CCS(=O)(=O)C2)o1 (stereo unspecified)	-5.7	-2.3	?
COc1ccc(N(C(=O)CNC(=O)c2ccco2)C(C(=O)NC2CCCC2)c2ccc(C)o2)cc1 (stereo unspecified)	4.7	9.2	7.6%
O=C(CC1S/C(=N/N=C/c2ccco2)NC1=O)Nc1cccc(Cl)c1Cl (stereo unspecified)	-3.2	-61.4*	12.9%
Clc1ccc2ccc3cccnc3c2n1	-2.1	11.0	8.9%
O=C(Nc1ccc(N2CCN(C(=O)c3ccco3)CC2)cc1)c1ccc(F)cc1	0.0	6.0	-18.2%
